Compounds without any hit were thinned out: in the full panel of roughly 79,000, 15% have a hit. A number with no mark means an inactive call. No stated cut-off is given here; in the data, active means growth inhibition above about 70%; inactive means the rest.
Assay: NCI Yeast Anticancer Drug Screen. Data for the mlh1 rad18 strain (AID 175)
Details: S. cerevisiae mlh1 rad18 strain growth inhibition; at 50.0 µM; active compounds read high
Summary of the method: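 Cells of a genetically altered yeast strain, deficient in DNA damage repair, were treated with compound. Their growth was then compared with that of vehicle-treated cultures to give inhibition.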
With `O=[N+]([O-])c1ccc(P2(=O)Nc3ccccc3N2)cc1` the growth inhibition was -11.6%.
Work on `Oc1cccc(-c2ccccc2)c1` yielded a growth inhibition of 21.2%.
Work on `O=[Se](=O)(O)O` yielded a growth inhibition of -14.5%.
`ClCCN(CCCl)c1ncnc2c1ncn2Cc1ccccc1` showed a growth inhibition of -0.4%.
